A selection: hits, their analogues and other compounds. The true share with any hit is near 2.6%.
GLP1R cytotox: qHTS of GLP-1 Receptor Inverse Agonists: Cytotox Screen. HEK293 cAMP-luciferase reporter cells, luminescence, 24 h. Potency, µM (top dose mostly 38.3 µM), for inactives: at the top dose activity change, negative = inhibition, most hits filed as inhibitors. 410,000 compounds, 0.13% hits. AID 624418, 2012;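 also: loss of luciferase light is scored as toxicity; % is scaled to controls: 0 for no effect and ±100 for the full control effect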
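1536-well qHTS counterscreen of the MLSMR; 200 cells/uL, 12 h pre-incubation, 23 nL cpd, 24 h at 37 deg C 5% CO2, luciferase detection reagent, 12 min RT, luminescence. Inhibition = undesired.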
BRCA1 expr act: qHTS Assay to Identify Small Molecule Activators of BRCA1 Expression. MCF7-BRCA1-FFLuc reporter, luminescence, 48 h; response scale: scaled: vehicle 0%, 10 µM genistein 100%. Potency, µM (series often up to 46.1 µM), for the others: top-dose activation, actives largely listed as activators. 380,000 compounds, 1.1% hits. AID 624202, 2012; also: nearly all actives have a fitted effect of over 80% in size
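MCF7-BRCA1-FFLuc cells, 2000/well in phenol-red-free MEM, attached 2 h then treated 48 h at 37 C. Luciferase luminescence read 15 min after reagent; normalized to genistein maximum activation (10microM) and DMSO, concentration-response fitted.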
GLP1R ag: qHTS of GLP-1 Receptor Agonists; HEK293 GLP-1R CRE-luciferase, luminescence, 4-6 h; cells express a hypersensitive GLP-1R form; 380,000 compounds, 0.007% hits; AID 624172, 2012; Potency, µM (top dose mostly 45.6 µM), for the others: top-dose activation, hits mostly activators; Glucagon-like peptide 1 receptor (Homo sapiens), P43220; also: % of control where 0% means no effect
Target sequence (P43220 whole entry, looked up): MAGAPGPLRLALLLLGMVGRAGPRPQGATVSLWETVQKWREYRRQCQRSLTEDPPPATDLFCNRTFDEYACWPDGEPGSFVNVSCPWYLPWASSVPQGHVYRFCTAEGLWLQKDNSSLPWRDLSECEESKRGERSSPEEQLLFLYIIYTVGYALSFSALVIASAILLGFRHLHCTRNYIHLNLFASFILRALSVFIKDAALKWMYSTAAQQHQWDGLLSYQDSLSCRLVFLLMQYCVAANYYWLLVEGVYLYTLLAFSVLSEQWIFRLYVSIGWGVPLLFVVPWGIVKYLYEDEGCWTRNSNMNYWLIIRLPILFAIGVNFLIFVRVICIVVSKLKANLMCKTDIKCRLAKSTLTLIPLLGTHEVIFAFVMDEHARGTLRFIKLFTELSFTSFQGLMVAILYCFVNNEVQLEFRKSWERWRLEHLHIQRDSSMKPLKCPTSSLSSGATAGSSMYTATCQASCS
GLP1R inv ag: qHTS of GLP-1 Receptor Inverse Agonists (Inhibition Mode); Glucagon-like peptide 1 receptor (Homo sapiens), P43220; HEK293 GLP-1R CRE-luciferase, luminescence, 24 h; GLP-1R form is constitutively active; Potency, µM (doses to about 38.3 µM), inactives show at the top dose activity change, negative = inhibition, actives largely listed as inhibitors; 410,000 compounds, 1.6% hits; AID 624417, 2012; also: % is scaled to controls: 0 for no effect and ±100 for the full control effect; nearly all actives have a fitted effect of over 55% in size
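HEK293 cells stably co-expressing constitutively active GLP-1R and a cAMP-responsive luciferase reporter were seeded in DMEM with 10% Nu serum, given compounds after 12 h, and incubated 24 h at 37 deg C. Luminescence was then read.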
* marks the source's active call; other numbers are inactive results; ? = inconclusive; . = no result shown; [ ] = dose if it differs, or a comment. Calls follow the shape of the dose curve; as a rule, active = well fitted curve in the direction sought with a large enough effect; inconclusive = small, poorly fitted or top-dose-only effect, or another doubt; inactive = no such curve, though single readings can be large; an effect the other way counts as inactive or inconclusive. Potency is read from the fitted curve at half-maximal effect.

SMILES	GLP1R cytotox	BRCA1 expr act	GLP1R ag	GLP1R inv ag
COc1cc2nc(N3CCCCC3)nc(NC3CC3)c2cc1OC	.	0%	.	.
CC1(c2nnc(-c3cccc(Cl)c3)o2)CC(c2ccc(F)cc2)=NO1 (stereo not drawn)	16%	11µM*	23%	7%
Cc1cc(C)c(S(=O)(=O)/N=C2/C=C(Sc3ncn[nH]3)C(=O)c3ccccc32)cc1C	?	-91%	-33%	10µM*
CC(C)Oc1ccc(C(=O)NCc2cccs2)cc1	0%	13µM*	0%	?
O=C(Nc1ccc(Br)cc1)c1ccc(F)c(S(=O)(=O)N2CCc3ccccc32)c1	-11%	.	.	4.5µM*
CCSc1nnc2c(n1)OC(c1sccc1C)N(C(C)=O)c1ccccc1-2 (stereo not drawn)	-18%	.	.	-25%
CC1(C(=O)NCc2ccc(C(F)(F)F)cc2)CCN1Cc1ccccc1OC(F)F (stereo not drawn)	3%	-27%	5%	?
CCc1ccc(OCC(=O)Nc2ccc(S(=O)(=O)N3CCCC3)cc2)c(Br)c1	-28%	4%	-17%	-2%
Cc1cc(C(=O)NCCc2ccccc2)ccc1[N+](=O)[O-]	-8%	6.3µM*	-8%	0%
COC(=O)c1ccc(COC(=O)CNC(=O)c2cccs2)cc1	6%	11%	8%	3%
O=[N+]([O-])c1cccc(-c2ccc(C(=S)N3CCOCC3)o2)c1	-6%	4.5µM*	31%	-5%
COc1ccc(CC(=O)Nc2nc(-c3ccc(F)c(F)c3)cs2)cc1	-1%	-84%	8%	11µM*
CCN(CC)CCCNC(=O)C1CCN(C(=O)c2oc3cc4sc(N(C)C)nc4cc3c2C)CC1	-22%	?	14%	-13%
CCC(C(=O)O)n1nc(-c2ccccc2)c2cc(Cl)ccc21 (stereo not drawn)	-11%	-2%	-3%	-26%
Cc1cccc(NC(=O)CSc2nc(=O)n(Cc3cccnc3)c3c2CCC3)c1C	-4%	0%	.	17%
COc1cccc(-n2c(=O)c3sc4ccccc4c3n(CC(=O)NC3CCCCC3)c2=O)c1	-3%	2%	-3%	0%
CCN(CC)CCCNC(=O)c1ccc2c(c1)sc1nc(-c3ccc(C)cc3)cn12	8%	.	.	?
CCOC(=O)CSc1ncnc2c1cnn2-c1ccc(C)cc1	-6%	13%	1%	2%
O=S1(=O)CC(c2ccccc2)=NN=C(c2ccccc2)C1	-23%	?	-5%	5%
O=C(NCCc1ccccc1)c1coc(=O)c(Br)c1	5µM*	-102%	-2%	?
COc1cccc(-n2ccn(CC(=O)c3ccc(F)cc3)c(=O)c2=O)c1	1%	.	.	10%
CCN(C(=O)CSc1nc2ccccc2n1CC(=O)Nc1ccccc1C)c1ccccc1	-9%	0%	.	-21%
CC(C)(C)c1ccc(OCCCCCCN2CCNCC2)cc1	?	-79%	6%	4µM*
COc1ccc(-c2noc(CCC(=O)NCC3CCN(Cc4cccc(C)c4)CC3)n2)cc1	-29%	-14%	3%	11µM*
CCOC(=O)c1cc2c(ccn2C)n1CC(=O)N(Cc1ccccc1)c1ccccc1	-3%	-20%	1%	13µM*
SMILES	GLP1R cytotox	BRCA1 expr act	GLP1R ag	GLP1R inv ag
CCOc1ccc(C(=O)Nc2cccc(-c3ccc(N4CCOCC4)nn3)c2)cc1OCC	3%	11µM*	4%	-5%
Cc1ccc(C(=O)O/N=C(\N)c2ccccn2)cc1	?	-73%	-6%	2.5µM*
CCCCc1ccc(-n2nc3cc(Cl)c(NC(=O)c4ccc(OC)cc4)cc3n2)cc1	-3%	39%	0%	5%
C(=C\c1ccccc1)/C=N/N1CCN(c2ccccn2)CC1	-2%	?	8%	3.5µM*
O=C(Nc1c[nH]c(=O)[nH]c1=O)c1cc([N+](=O)[O-])cc([N+](=O)[O-])c1	1%	-7%	-1%	3%
O=[N+]([O-])c1ccc(O)c(C=Nc2ccc3c(c2)OCCO3)c1	0%[1.53 µM]	11µM*	-18%	9%
CCOc1ccccc1NC(=O)CCN(c1ccc(C)cc1)S(=O)(=O)c1ccccc1	12%	-31%	5%	11µM*
